The record followed here is PubChem BioAssay (NCI).

The nature of assay [1]: NCI Yeast Anticancer Drug Screen. Data for the rad50 strain (AID 155).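 Also: 0% = growth of vehicle-only cultures of the same strain.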 Particulars: S. cerevisiae rad50 strain growth inhibition, hits give high values. In outline: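 Genetically altered yeast (DNA repair pathway); compound treatment; growth inhibition vs vehicle ctrl.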
A short description of assay [2]: NCI Yeast Anticancer Drug Screen. Data for the mec2-1 strain (AID 157). As to conditions: S. cerevisiae mec2-1 strain, hits give high values. An outline of the steps: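 Vehicle-treated cultures served as reference for growth inhibition of compound-exposed mec2-1 yeast.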
The nature of assay [3]: NCI Yeast Anticancer Drug Screen. Data for the sgs1 mgt1 strain (AID 161).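 Also: 0% = growth of cultures given vehicle only.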 Particulars: S. cerevisiae sgs1 mgt1 strain, hits give high values. An outline of the steps:
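Genetically altered yeast, compound exposure, growth inhibition relative to vehicle.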

A short description of assay [4]: NCI Yeast Anticancer Drug Screen. Data for the cln2 rad14 strain (AID 165).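 Also: 0% = growth equal to vehicle treated cultures.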 As to conditions: S. cerevisiae cln2 rad14 strain, hits give high values. An outline of the steps: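 Each compound was tested on cln2 rad14 yeast. Inhibition of growth was calculated against vehicle-exposed controls.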
A short description of assay [5]: NCI Yeast Anticancer Drug Screen. Data for the bub3 strain (AID 167). As to conditions: S. cerevisiae bub3 mutant strain, hits give high values. An outline of the steps:
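Yeast carrying a defined mutation is treated with each compound, and growth is compared with that of vehicle-exposed cells to give inhibition.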

Assay [6] can be described thus: NCI Yeast Anticancer Drug Screen. Data for the mlh1 rad18 strain (AID 175). As to conditions: S. cerevisiae mlh1 rad18 strain growth inhibition, hits give high values. In outline: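 Vehicle-treated cultures served as the reference for growth inhibition in a yeast strain carrying DNA damage repair alterations exposed to each compound.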
Where [7] appears, read: at 5.0 µM (retest, dose inferred, filed as 0.5).
The mark [8] stands for this setting: at 50.0 µM (retest, dose inferred, filed as 5.0).

This is part of a sample that, as a whole, favours compounds with a hit. Of some 79,000 tested, about 15% had one in any assay. A number with no mark means an inactive call. Active and inactive are the calls of the source. Rule as the data show it: active = growth inhibition above about 70%; inactive = the rest.

With `Cc1nn(-c2ccc(Cl)cc2)c2nc(N)nc(N)c12`, the growth inhibition is 3% in assay [1] (setting [7]); 0% in assay [1] (setting [8]); 30.2% in assay [1] (at 50.0 µM); -3% in assay [2] (setting [7]); 11% in assay [2] (setting [8]); 30.6% in assay [2] (at 50.0 µM). The growth inhibition was 2% in assay [3] (setting [7]); -2% in assay [3] (setting [8]); 34.4% in assay [3] (at 50.0 µM); -5% in assay [4] (setting [7]); -6% in assay [4] (setting [8]); 62.6% in assay [4] (at 50.0 µM). The growth inhibition was -1% in assay [5] (setting [7]); 0% in assay [5] (setting [8]); 21.2% in assay [5] (at 50.0 µM); 0% in assay [6] (setting [7]); 9% in assay [6] (setting [8]); 45.4% in assay [6] (at 50.0 µM).
Turning to `COc1ccc2c3c(c4cc(OC)c(OC)cc4c2c1)CN1CCC[C@H]1[C@@H]3O`, the growth inhibition in assay [1] (setting [7]) is 19%; in assay [1] (setting [8]), 99% (active); in assay [1] (at 50.0 µM), 89.4% (active); in assay [2] (setting [7]), 7%; in assay [2] (setting [8]), 99% (active); in assay [2] (at 50.0 µM) it was 90.6% (active). The growth inhibition in assay [3] (setting [7]) was 97% (active); in assay [3] (setting [8]), 98% (active); in assay [3] (at 50.0 µM) it was 91.1% (active); in assay [4] (setting [7]), 90% (active); in assay [4] (setting [8]), 97% (active); in assay [4] (at 50.0 µM), 88.2% (active). The growth inhibition in assay [5] (setting [7]) is 95% (active); in assay [5] (setting [8]), 98% (active); in assay [5] (at 50.0 µM), 89.7% (active); in assay [6] (setting [7]), 98% (active); in assay [6] (setting [8]), 97% (active); in assay [6] (at 50.0 µM) it was 89.2% (active).
On to `O=c1[nH]c2c([N+](=O)[O-])cc(Cl)cc2nc1/C=C(\O)c1ccc2ccccc2c1`, for which the growth inhibition in assay [1] (setting [7]) was -4%; in assay [1] (setting [8]), 95% (active); in assay [1] (at 50.0 µM) it was 74.3% (active); in assay [2] (setting [7]), 7%; in assay [2] (setting [8]) it was 98% (active); in assay [2] (at 50.0 µM), 72.9% (active). Further, the growth inhibition in assay [3] (setting [7]) was -8%; in assay [3] (setting [8]), 95% (active); in assay [3] (at 50.0 µM) it was 90.1% (active); in assay [4] (setting [7]), 6%; in assay [4] (setting [8]) it was 94% (active); in assay [4] (at 50.0 µM) it was 49.1%. Moreover, the growth inhibition in assay [5] (setting [7]) is -9%; in assay [5] (setting [8]), 97% (active); in assay [5] (at 50.0 µM), 70% (active); in assay [6] (setting [7]), 25%; in assay [6] (setting [8]), 96% (active); in assay [6] (at 50.0 µM) it was 71.5% (active).
For `CCCC/C=C1/CCC(CN(C)C)C1=O` (configuration not stated), the growth inhibition in assay [1] (setting [7]) was 7%; in assay [1] (setting [8]), 60%; in assay [1] (at 50.0 µM) it was 51.9%; in assay [2] (setting [7]), -2%; in assay [2] (setting [8]) it was 48%; in assay [2] (at 50.0 µM), 37.4%. Further, the growth inhibition in assay [3] (setting [7]) is 16%; in assay [3] (setting [8]) it was 56%; in assay [3] (at 50.0 µM), 81% (active); in assay [4] (setting [7]), 6%; in assay [4] (setting [8]), 40%; in assay [4] (at 50.0 µM), 46.2%. In addition, the growth inhibition in assay [5] (setting [7]) was 14%; in assay [5] (setting [8]), 84% (active); in assay [5] (at 50.0 µM), 61.9%; in assay [6] (setting [7]), 19%; in assay [6] (setting [8]), 69%; in assay [6] (at 50.0 µM), 54.2%.
With `CCOSc1ccccc1`, the growth inhibition was 3% in assay [1] (setting [7]); 50% in assay [1] (setting [8]); 34.3% in assay [1] (at 50.0 µM); 5% in assay [2] (setting [7]); 63% in assay [2] (setting [8]); 32.7% in assay [2] (at 50.0 µM). The growth inhibition in assay [3] (setting [7]) is 3%; in assay [3] (setting [8]), 74% (active); in assay [3] (at 50.0 µM), 16.2%; in assay [4] (setting [7]), 2%; in assay [4] (setting [8]), 22%; in assay [4] (at 50.0 µM), 16.1%. Further, the growth inhibition in assay [5] (setting [7]) is 0%; in assay [5] (setting [8]), 74% (active); in assay [5] (at 50.0 µM) it was 20.6%; in assay [6] (setting [7]), 21%; in assay [6] (setting [8]), 93% (active); in assay [6] (at 50.0 µM) it was 56.7%.
As to `C1=C(c2ccccc2)[P+](c2ccccc2)(c2ccccc2)C=C(c2ccccc2)[P+]1(c1ccccc1)c1ccccc1`, the growth inhibition in assay [1] (setting [7]) is 87% (active); in assay [1] (setting [8]) it was 98% (active); in assay [1] (at 50.0 µM), 99.3% (active); in assay [2] (setting [7]), 89% (active); in assay [2] (setting [8]) it was 99% (active); in assay [2] (at 50.0 µM), 99.7% (active). Moreover, the growth inhibition in assay [3] (setting [7]) was 89% (active); in assay [3] (setting [8]), 99% (active); in assay [3] (at 50.0 µM) it was 99.2% (active); in assay [4] (setting [7]) it was 44%; in assay [4] (setting [8]) it was 98% (active); in assay [4] (at 50.0 µM), 98.2% (active). Besides, the growth inhibition in assay [5] (setting [7]) was 83% (active); in assay [5] (setting [8]), 99% (active); in assay [5] (at 50.0 µM) it was 99.2% (active); in assay [6] (setting [7]), 83% (active); in assay [6] (setting [8]), 99% (active); in assay [6] (at 50.0 µM), 99.2% (active).
Consider `CC(NC(=O)OCc1ccccc1)C(=O)NC(Cc1ccccc1)C(=O)OCc1ccccc1` (configuration not stated), for which the growth inhibition in assay [1] (setting [7]) was 1%; in assay [1] (setting [8]), 5%; in assay [1] (at 50.0 µM) it was -17.6%; in assay [2] (setting [7]), 37%; in assay [2] (setting [8]) it was 2%; in assay [2] (at 50.0 µM), -5.05%. The growth inhibition in assay [3] (setting [7]) is -2%; in assay [3] (setting [8]), -1%; in assay [3] (at 50.0 µM), 22%; in assay [4] (setting [7]), 5%; in assay [4] (setting [8]) it was 2%; in assay [4] (at 50.0 µM), 36.6%. The growth inhibition in assay [5] (setting [7]) was -3%; in assay [5] (setting [8]) it was -7%; in assay [5] (at 50.0 µM) it was -4.4%; in assay [6] (setting [7]), 1%; in assay [6] (setting [8]), 7%; in assay [6] (at 50.0 µM), 6.45%.
`CS(=O)(=O)OCCN(CCOS(C)(=O)=O)c1ccc(N=Nc2ccccc2)cc1`: the growth inhibition in assay [1] (setting [7]) was 32%; in assay [1] (setting [8]), 82% (active); in assay [1] (at 50.0 µM), 57.7%; in assay [2] (setting [7]) it was 15%; in assay [2] (setting [8]) it was 73% (active); in assay [2] (at 50.0 µM), 45%. Further, the growth inhibition was 52% in assay [3] (setting [7]); 88% (active) in assay [3] (setting [8]); 46% in assay [3] (at 50.0 µM); 45% in assay [4] (setting [7]); 96% (active) in assay [4] (setting [8]); 49.8% in assay [4] (at 50.0 µM). Besides, the growth inhibition is 56% in assay [5] (setting [7]); 84% (active) in assay [5] (setting [8]); 39.5% in assay [5] (at 50.0 µM); 22% in assay [6] (setting [7]); 69% in assay [6] (setting [8]); 76.8% (active) in assay [6] (at 50.0 µM).
Turning to `CC(=O)N1C(C(=O)NNc2ccccc2)CSC1c1ccccc1` (configuration not stated), the growth inhibition in assay [1] (setting [7]) is 71% (active); in assay [1] (setting [8]), 90% (active); in assay [1] (at 50.0 µM), 38.1%; in assay [2] (setting [7]) it was 40%; in assay [2] (setting [8]) it was 84% (active); in assay [2] (at 50.0 µM), 64.6%. For the same compound, the growth inhibition in assay [3] (setting [7]) is 75% (active); in assay [3] (setting [8]), 89% (active); in assay [3] (at 50.0 µM), 44.6%; in assay [4] (setting [7]) it was 42%; in assay [4] (setting [8]) it was 82% (active); in assay [4] (at 50.0 µM) it was 65%. For the same compound, the growth inhibition in assay [5] (setting [7]) is 57%; in assay [5] (setting [8]) it was 93% (active); in assay [5] (at 50.0 µM), 35.2%; in assay [6] (setting [7]), 83% (active); in assay [6] (setting [8]), 96% (active); in assay [6] (at 50.0 µM) it was 56.1%.
